We go through 33 compounds from PubChem BioAssay (NCATS).

Results filed as inconclusive are left out. Calls of active or inactive are those of the source. The call rests on the fitted dose curve; in most records, active means well fitted activation curve with a large enough effect in the main read-out, with a control signal flat (not every such curve was filed as active); inconclusive means small, poorly fitted or top-dose-only effect, or effect the other way, or a change in a side signal; inactive means flat fitted curve, though single readings scatter.

Sequence of 3',5'-cyclic-AMP phosphodiesterase 4B (Homo sapiens) (Q07343 whole entry, looked up): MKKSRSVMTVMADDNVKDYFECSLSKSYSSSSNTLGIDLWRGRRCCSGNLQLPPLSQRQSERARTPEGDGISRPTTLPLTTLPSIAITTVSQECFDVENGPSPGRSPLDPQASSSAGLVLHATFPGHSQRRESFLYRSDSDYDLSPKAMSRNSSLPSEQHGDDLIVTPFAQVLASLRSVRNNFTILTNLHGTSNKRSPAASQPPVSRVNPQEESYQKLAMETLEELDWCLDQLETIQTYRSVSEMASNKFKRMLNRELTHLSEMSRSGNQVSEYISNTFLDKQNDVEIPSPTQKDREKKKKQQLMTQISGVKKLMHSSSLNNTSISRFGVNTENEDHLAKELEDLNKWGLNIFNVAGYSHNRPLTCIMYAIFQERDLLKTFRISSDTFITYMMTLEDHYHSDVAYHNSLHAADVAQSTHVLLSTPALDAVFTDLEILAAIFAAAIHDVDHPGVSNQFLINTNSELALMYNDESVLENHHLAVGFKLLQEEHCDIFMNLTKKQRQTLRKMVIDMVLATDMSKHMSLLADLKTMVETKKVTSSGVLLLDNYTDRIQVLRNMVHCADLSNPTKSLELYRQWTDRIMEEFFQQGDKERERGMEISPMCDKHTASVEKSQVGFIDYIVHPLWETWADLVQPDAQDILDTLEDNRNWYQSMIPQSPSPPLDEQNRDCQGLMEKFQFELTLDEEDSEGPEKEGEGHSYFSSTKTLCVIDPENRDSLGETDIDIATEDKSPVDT

This assay concerns the target 3',5'-cyclic-AMP phosphodiesterase 4B (Homo sapiens) (UniProt Q07343). Kind of assay: qHTS Assay for Inhibitors of PDE-IV (AID 607). To be noted: HEK293 ACTOne CNG channel cells, membrane potential fluorescence; series mostly up to 22.9 µM. The method, boiled down:
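The readout is membrane depolarisation from a cAMP-sensing CNG channel, detected with a potential dye at ex 535/em 590. Cells were HEK293-derived (endogenous PDE-IV) at 1000 cells/well, titrated up to 22.9 uM final.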
For the compound `COc1cc2c(CCNC(C)=O)c[nH]c2cc1Cl`, the compound was classed as inactive.
The result for `N=c1ccn2c(n1)O[C@H]1[C@H](O)[C@@H](CO)O[C@H]12` reads “inactive”; that for `NC[C@@H]1O[C@H](C23CC4CC(CC(C4)C2)C3)Cc2c1ccc(O)c2O`, “inactive”.
With `NCCCCCCCCCCN` the entry was “inactive”; with `NO`, “inactive”.
The result for `NCCNC(=O)c1ncsc1-c1cccc(F)c1` reads “inactive”; that for `Cc1ccc(C(=O)c2ccc(CC(=O)O)n2C)cc1`, “inactive”.
On to `N#C/C(=C\c1c[nH]c2ccccc12)C(=O)c1ccc(O)c(O)c1`, for which the result was inactive.
With `O=C1C(SCCO)=C(SCCO)C(=O)c2ccccc21` the entry was “inactive”.
Take `Cn1c(=O)c2[nH]c(-c3ccccc3)nc2n(C)c1=O`: the call was inactive.
The result for `Cc1c(N)c(=O)n(-c2ccccc2)n1C` reads “inactive”.
Consider `CC1(C)CCC=[N+]1[O-]`, for which the call was inactive.
The result for `N.N.O=C(O)C1(C(=O)O)CCC1.[Pt]` reads “inactive”.
The result for `CC(=O)SCC[N+](C)(C)C` reads “inactive”; that for `COC1=C(OC)C(=O)c2ccccc2C1=O`, “inactive”.
As for `CN(C)c1nc(N)c(C(=O)N=C(N)N)nc1Cl`, the compound was called inactive.
With `N#C/C(=C\c1ccc(O)c(O)c1)C(=O)c1ccc(O)c(O)c1` the entry was “inactive”; with `O=c1[nH]c2cc([N+](=O)[O-])c([N+](=O)[O-])cc2[nH]c1=O`, “inactive”.
With `Ic1ccc(N2CCN(Cc3c[nH]c4ncccc34)CC2)cc1` the entry was “inactive”; with `NC(N)=NC(=O)c1nc(Cl)c(N2CCCCCC2)nc1N`, “inactive”.
The result for `CCCCN1CCC(n2c(=O)[nH]c3ccccc32)CC1` reads “inactive”.
On to `CCCSc1ccc2nc(NC(=O)OC)[nH]c2c1`, for which the outcome was inactive.
For `Cn1cc(C2=C(c3ccc(Cl)cc3Cl)C(=O)NC2=O)c2ccccc21`, the compound was classed as inactive.
Take `c1ccc(-c2ccccn2)nc1`: the call was inactive.
For `Clc1ccccc1-c1nc(-c2ccncc2)no1`, the call was inactive.
With `Cc1c(Nc2ncccc2C(=O)O)cccc1C(F)(F)F` the entry was “inactive”; with `Cc1nc2sccn2c(=O)c1CCN1CCC(=C(c2ccccc2)c2ccc(F)cc2)CC1`, “inactive”; with `CN1CCc2cc(NC(=O)Nc3cccnc3)ccc21`, “inactive”.
Regarding `NC(=O)C(=O)O`, the call was inactive.
With `COc1ccccc1N1CCN(CCN(C(=O)c2ccc(I)cc2)c2ccccn2)CC1` the entry was “inactive”.
The result for `CCCCCCCC/C=C\CCCCCCCC(=O)NCCO` reads “inactive”.
Regarding `CCCN(CC1CC1)c1nc(C)nc(Nc2c(Cl)cc(Cl)cc2Cl)c1Cl`, the compound was called inactive.
The result for `O=c1[nH]c2cc(Cl)c(Cl)cc2[nH]c1=O` reads “inactive”.
